{
  "source": "PubChem BioAssay AID485364",
  "about": "(National Center for Advancing Translational Sciences (NCATS), 2010)",
  "note": "Hit rate of the full screen: of about 360,000 compounds, about 11,000 (3.1%) were called active. Inconclusive results (about 4%) are left out. Calls follow the shape of the dose curve; as a rule, active = well fitted inhibition curve with a large enough effect; inconclusive = small, poorly fitted or top-dose-only effect; inactive = no such curve, though single readings can be large or run the other way. The list comes from a sample in which actives are over-represented; it also holds similar structures and randomly drawn compounds. Entries that show only a call come without a potency. Potency is read from the fitted curve at half-maximal effect.",
  "data": [
    {"target": "Schistosoma mansoni thioredoxin glutathione reductase (TGR) (UniProt Q962Y6)", "assay": "qHTS Assay for the Inhibitors of Schistosoma Mansoni Peroxiredoxins; also: nearly all actives have a fitted effect of over 60% in size", "details": "purified TGR, DTNB reduction, TNB absorbance 405 nm; series mostly up to 114 µM", "excerpt": "Schistosomiasis is a major neglected tropical disease that currently affects over 200 million. It is caused by different species of flatworms, such as Schistosoma mansoni. Over the last century, drugs to treat the disease have evolved from potassium antimonyl tartrate, artemisinin, oxamniquine, to praziquantel, with praziquantel remaining the universally-used single drug of choice over the past three decades. However, transmission rates have changed little with praziquantel, and there is evidence for the development of drug resistant parasites. Because there is currently no suitable alternative therapy available, there is an urgent need to identify new targets and drugs for schistosomiasis treatment. Thioredoxin glutathione reductase (TGR), one uniquely positioned S. mansoni enzyme, has been identified as a major component of the worms' distinct and compressed antioxidant \"firewall\". TGR is a multifunctional enzyme that catalyzes the interconversion between reduced and oxidized forms of both glutathione (GSH) and thioredoxins, thus making it an attractive new antiparasitic target. Recently, a quantitative high-throughput screen of the NIH Molecular Libraries Small Molecule Repository (MLSMR, ~71K at the time of the screen in 2007) was performed using an assay that targeted both TGR and peroxiredoxin2 (Prx2, an H2O2-reducing enzymatic component of the S. mansoni redox \"firewall\") by following the decrease of NADPH fluorescence. […] Additional mechanistic link between exogenous NO donation and parasitic injury for the oxadiazole-2-oxide class of compounds was also expanded and better defined. Although the screen addressed both TGR and Prx2, the assay required post-screen target deconvolution for further characterization of the actives. In addition, the fluorescence assay was also subject to fluorescence interference from compound library members. We have developed a 1536-well-based kinetic HTS assay to address TGR alone. The assay followed the reduction of 5, 5'-dithiobis (2-nitrobenzoic acid) (DTNB) (Ellman's reagent) by NADPH and measured the increase in absorbance at 412 nm of the reaction product, TNB. […] This assay format can be used to screen the current MLSMR collection (with >300K compounds available) to find novel TGR inhibitors. Furoxan is a good choice to serve as a positive control in the primary HTS assay.\nThree microliters of reagents (100 uM NADPH and 20 nM TGR or 100 uM NADPH as no-enzyme control) were dispensed into 1,536-well black clear-bottomed plates. Compounds (23 nL) were transferred via Kalypsys pin tool equipped with 1536-pin array (10 nL slotted pins, V&P Scientific, San Diego, CA). The plates were then be incubated for 15 min at room temperature, and 1 uL aliquot of 500 uM NADPH were added, immediately followed by a 1 uL aliquot of 15 mM DTNB to start the reaction. The plate was transferred to a ViewLux high-throughput CCD imager (Perkin-Elmer, Wellesley, MA) where kinetic measurements of the TNB absorbance were acquired using a 405 excitation filter. Throughout the screen, reagent bottles and all liquid lines were made light-tight to minimize reagent degradation. All screening operations were performed on a fully integrated robotic system (Kalypsys, San Diego, CA) containing one RX-130 and two RX-90 anthropomorphic robotic arms (Staubli, Duncan, SC). Library plates were screened starting from the lowest and proceeding to the highest concentration, and a \"double-dipping\" step of the highest concentration was required to access higher concentrations of compounds. Vehicle-only plates, with DMSO being pin-transferred to the entire column 5-48 compound area, were inserted uniformly at the beginning and the end of each library in order to monitor for and record any shifts in the background, which can be affected by reagent dispensers or loss in enzyme activity overtime. […]", "values": [
      {"compound": "CCOc1ccc(S(=O)(=O)Nc2ccc3oc4c(c3c2)CC(C)CC4)cc1", "note": "(centres undefined)", "Potency": "inactive"},
      {"compound": "COc1ccc(N(C)C(=O)CCS(=O)(=O)c2cccc3nsnc23)cc1", "Potency": "inactive"},
      {"compound": "COc1ccccc1NC(=O)Cn1cnc2ccc(S(=O)(=O)N3CCC(C)CC3)cc2c1=O", "Potency": "inactive"},
      {"compound": "CCc1ccccc1NC(=O)CSc1nnc([C@@H](NC(=O)OC(C)(C)C)C(C)CC)o1", "note": "(some centres undefined)", "Potency": "inactive"},
      {"compound": "C[C@@H](NC(=O)OC(C)(C)C)c1nnc(S(=O)(=O)Cc2ccccc2)o1", "Potency": "0.794 µM (active)"},
      {"compound": "COc1cccc(NC(=O)c2csnn2)c1", "Potency": "inactive"},
      {"compound": "CC(/C=C/C1(O)C(C)CC(=O)CC1(C)C)OC1OC(CO)C(O)C(O)C1O", "note": "(centres undefined)", "Potency": "25.1 µM (active)"},
      {"compound": "Cc1cc(C)nc(S/C=C/C(=O)c2ccccc2)n1", "Potency": "1.12 µM (active)"},
      {"compound": "Fc1cccc(-n2ncc3c2ncn2nc(-c4ccccc4Cl)nc32)c1", "Potency": "inactive"},
      {"compound": "COc1ccc(Nc2ncc(C(=O)Nc3cc(C)ccc3OC)c3ccccc23)cc1", "Potency": "inactive"},
      {"compound": "Cc1nnc2n1N=C(c1ccccc1)CS2", "Potency": "39.8 µM (active)"},
      {"compound": "COc1ccc(C(CCN(Cc2ccc(OC)c(OC)c2)C(=O)CCl)c2ccccc2)cc1", "note": "(centres undefined)", "Potency": "8.91 µM (active)"},
      {"compound": "COCC(C)NS(=O)(=O)c1ccc(N2CCCCS2(=O)=O)cc1", "note": "(centres undefined)", "Potency": "inactive"},
      {"compound": "Cc1noc2ncnc(NCc3ccccc3Cl)c12", "Potency": "inactive"},
      {"compound": "COc1ccc(CNC(=O)C2=Cc3cccc(OC)c3OC2)cc1OC", "Potency": "inactive"},
      {"compound": "COc1ccccc1NC(=O)CCN1CCN(c2ccc(Cl)cc2)CC1", "Potency": "inactive"},
      {"compound": "CCCCNC(=O)c1ccc2c(c1)NC(=O)C(C(C)C)N2", "note": "(centres undefined)", "Potency": "inactive"},
      {"compound": "O=C(NN1C(=O)C2C3C=CC(C4CC34)C2C1=O)c1ccc(Cl)cc1", "note": "(centres undefined)", "Potency": "inactive"},
      {"compound": "Brc1ccc(CSc2ccc(-c3ccco3)nn2)cc1", "Potency": "17.8 µM (active)"},
      {"compound": "c1ccc(CSc2nnc(-c3ccco3)c(-c3ccco3)n2)cc1", "Potency": "2.82 µM (active)"},
      {"compound": "Cc1ccc(CN2CCC(n3nccc3NC(=O)CCCc3ccccc3)CC2)o1", "Potency": "inactive"},
      {"compound": "Cc1noc(C)c1C(=O)NCC1COc2ccccc2O1", "note": "(centres undefined)", "Potency": "inactive"},
      {"compound": "CCC(=O)N1CCc2cc(Br)cc(S(=O)(=O)Nc3ccc(C)cc3C)c21", "Potency": "inactive"},
      {"compound": "COc1ccc(C(=O)N2CCC(c3nc4ccccc4o3)CC2)cc1", "Potency": "inactive"},
      {"compound": "COc1ccc(NC(=O)C2CCCN(S(=O)(=O)c3cccc4nonc34)C2)cc1Cl", "note": "(centres undefined)", "Potency": "inactive"},
      {"compound": "C#Cc1ccc([C@@H]2C=C(C(=O)O)O[C@H](OCCCCO)C2)cc1", "Potency": "39.8 µM (active)"},
      {"compound": "O=C(CSCc1cnn(-c2ccccc2)c1-n1cccc1)NCc1ccccc1Br", "Potency": "inactive"},
      {"compound": "CCN(c1ccc(Cl)cc1)S(=O)(=O)c1nnc(NC(=O)c2ccco2)s1", "Potency": "inactive"},
      {"compound": "COc1ccc(OC)c(NC(=O)C2CCN(S(=O)(=O)c3ccc(C)cc3)CC2)c1", "Potency": "inactive"},
      {"compound": "Cc1cc(C)cc(NC(=O)Cc2csc(C)n2)c1", "Potency": "inactive"},
      {"compound": "COc1ccccc1C(=O)NN1C(=O)C2C3C=CC(O3)C2C1=O", "note": "(centres undefined)", "Potency": "17.8 µM (active)"},
      {"compound": "CCCn1c2ccccc2c2cnn(CC(=O)N(C)c3ccccc3CC)c(=O)c21", "Potency": "inactive"},
      {"compound": "COc1ccccc1CNC(=O)c1ccc(-n2c(C)cc3c2CCCC3)cc1", "Potency": "inactive"},
      {"compound": "CC1(C)CC(=O)C(C=NCCN2CCN(C(=S)Nc3cccc(Cl)c3)CC2)=C(O)C1", "Potency": "inactive"},
      {"compound": "Cc1cccc(C)c1NC(=O)CS(=O)CC(=O)N1CCN(c2ccccc2)CC1", "note": "(centres undefined)", "Potency": "inactive"},
      {"compound": "COc1ccc(-c2nc(CS(=O)CC(=O)N3CCc4ccccc4C3)c(C)o2)cc1", "note": "(centres undefined)", "Potency": "2 µM (active)"},
      {"compound": "CCN(CC)c1cc(NC2CCCCC2)c2c3c(onc13)-c1ccccc1C2=O", "Potency": "inactive"},
      {"compound": "Cc1nnc(N2CCCC(C(=O)NCCN(C)C)C2)c2nn(-c3ccccc3)c(C)c12", "note": "(centres undefined)", "Potency": "inactive"},
      {"compound": "O=C(c1ccco1)N1CCN(CCOc2ccccc2)CC1", "Potency": "inactive"},
      {"compound": "CCOC(=O)c1ccc(-c2ccc(/C=C(\\C#N)C(=O)Nc3ccc(C)cc3)o2)cc1", "Potency": "inactive"},
      {"compound": "COc1ccc2cc(CCl)c(Cl)nc2c1", "Potency": "31.6 µM (active)"},
      {"compound": "CCCCOC(=O)c1ccc(N2C(=O)CC(N3CCN(C/C=C/c4ccccc4)CC3)C2=O)cc1", "note": "(centres undefined)", "Potency": "inactive"},
      {"compound": "Cc1ccc(C(=O)N/C(=C/C=C/c2ccccc2)C(=O)NCc2ccco2)cc1", "Potency": "inactive"},
      {"compound": "COc1ccc(OC)c(NC(=O)/C=C/c2ccc(C)o2)c1", "Potency": "50.1 µM (active)"},
      {"compound": "Cc1ccccc1C(=O)N(Cc1ccc(N(C)C)cc1)CC1CCCO1", "note": "(centres undefined)", "Potency": "inactive"},
      {"compound": "O=C(NNC(=O)C1CCC1)c1ccccc1", "Potency": "inactive"},
      {"compound": "CN(C)CCOC(=O)C(c1ccccc1)C1(O)CCCC1", "note": "(centres undefined)", "Potency": "inactive"},
      {"compound": "Cc1cc(F)ccc1NC1(c2ccccc2)C(=O)c2ccccc2C1=O", "Potency": "inactive"},
      {"compound": "O=C(O)c1ccc(COc2c(F)c(F)cc(F)c2F)o1", "Potency": "35.5 µM (active)"},
      {"compound": "CC(C)c1ccc(NC(=O)Cn2c3ncccc3c(=O)n2-c2ccccc2)cc1", "Potency": "inactive"},
      {"compound": "Cc1ccc(Cn2c(C)c3cnn(CC(=O)NCc4ccccc4)c(=O)c3c2C)cc1", "Potency": "inactive"},
      {"compound": "COc1ccc(C(=O)C2CN(C)CC2C(=O)c2ccc(OC)cc2)cc1", "note": "(centres undefined)", "Potency": "inactive"},
      {"compound": "COc1ccc(-c2nnc(NC(=O)CS(=O)(=O)c3ccc(Cl)cc3)o2)c(OC)c1", "Potency": "inactive"},
      {"compound": "O=C(Cn1ncc2c3ccccc3n(Cc3ccccc3)c2c1=O)NCc1ccccn1", "Potency": "inactive"},
      {"compound": "Cc1nnc(N2CCC(C(=O)Nc3ccc(F)cc3)CC2)c2nn(-c3ccc(Cl)cc3)c(C)c12", "Potency": "inactive"},
      {"compound": "COc1ccc(/C=C(\\C#N)C(=O)OCC(=O)N(C)C2CCS(=O)(=O)C2)cc1", "note": "(centres undefined)", "Potency": "inactive"},
      {"compound": "COc1cccc(NC(=O)Nc2ccc3c(c2)N(C)C(=O)c2ccccc2S3)c1", "Potency": "inactive"},
      {"compound": "COc1cc(C(=O)NCCS(=O)(=O)N2CCN(c3ccccc3)CC2)cc(OC)c1OC", "Potency": "inactive"},
      {"compound": "CCC(c1nnnn1Cc1ccco1)N(Cc1cc2cc(OC)ccc2[nH]c1=O)C1CCCCC1", "note": "(centres undefined)", "Potency": "12.6 µM (active)"},
      {"compound": "COc1ccc(N2C(=O)/C(=C/c3ccco3)C(=O)NC2=S)cc1", "Potency": "14.1 µM (active)"},
      {"compound": "COc1ccccc1OCCNC(=O)c1cc([N+](=O)[O-])cc([N+](=O)[O-])c1", "Potency": "inactive"},
      {"compound": "CN(Cc1cccc2ncccc12)C(=O)CC1C(=O)NCCN1Cc1ccc(F)cc1", "note": "(centres undefined)", "Potency": "35.5 µM (active)"},
      {"compound": "CC(=O)N(CN1C(=O)C2CC=CCC2C1=O)c1cccc(Cl)c1", "note": "(centres undefined)", "Potency": "inactive"},
      {"compound": "COc1ccc(NC(=O)c2ccc3oc(=O)c(S(=O)(=O)c4ccc(F)cc4)cc3c2)c(OC)c1", "Potency": "inactive"}
    ]}
  ]
}
